# From PubChem
# NS1 inh = blocks influenza NS1 protein function. Potency, µM (highest dose often 46.1 µM), without a hit: top-dose activity, positive = more growth. actives 0.4% (n = 270,000); calls by dose curve; also: actives are rising curves; nearly all actives have a fitted effect of over 50% in size
#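 Read-out: OD600 growth recovery of NS1-expressing budding yeast. Cells grown overnight at 30C in -URA glucose medium, washed, resuspended and diluted 1:100 in 2% galactose assay medium, pH 6.0. Same strain lacking NS1 served as positive control.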
# Cruzain inh Det = blocks cruzain activity in presence of Triton detergent | purified cruzain, Z-FR-AMC fluorescence, 0.01% Triton | Potency, µM, for the others: max response, negative = inhibition, usual class: inhibitors | actives 0.43% (n = 200,000) | AID 1478;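 also: plate controls were neutral wells for no effect and buffer without enzyme for full effect; nearly all actives have a fitted effect of over 40% in size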
# Target sequence (P25779 123-467 limits assumed): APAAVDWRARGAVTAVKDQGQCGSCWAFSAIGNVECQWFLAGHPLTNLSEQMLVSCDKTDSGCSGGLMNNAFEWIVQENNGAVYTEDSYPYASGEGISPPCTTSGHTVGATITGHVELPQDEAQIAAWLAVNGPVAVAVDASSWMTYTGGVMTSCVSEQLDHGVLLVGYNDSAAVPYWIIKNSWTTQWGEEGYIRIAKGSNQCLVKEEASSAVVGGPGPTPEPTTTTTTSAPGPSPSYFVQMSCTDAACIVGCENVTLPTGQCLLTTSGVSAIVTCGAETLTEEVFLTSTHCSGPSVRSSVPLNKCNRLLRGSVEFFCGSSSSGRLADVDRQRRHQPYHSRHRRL
#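 Compounds were screened in titration against cruzain (1.5 nM) with 0.01% Triton X-100 to counter colloidal aggregation. Activity was the AMC fluorescence increase over 60 s after adding 2 uM Z-FR-AMC at pH 5.5.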
# Cruzain noTriton = blocks cruzain activity in detergent-free assay; P25779; purified cruzain, Z-FR-AMC fluorescence, no detergent; Potency, µM, inactives show max response, negative = inhibition, hits mostly inhibitors; actives 2.3% (n = 200,000);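 also: plate controls were enzyme without inhibitor for no effect and buffer without enzyme for full effect; nearly all actives have a fitted effect of over 40% in size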
#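 Purified cruzain at 1.5 nM, pre-incubated 15 min with compound at room temperature in 100 mM sodium acetate pH 5.5, 5 mM DTT, 0.00005% Triton X-100. Reaction started with 2 uM Z-FR-AMC; AMC fluorescence increase over 60 s gives rate.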
# Papain inh = blocks papain protease activity, flagging nonselective cruzain hits; shares compounds with Cruzain inh Det; purified papain, Z-FR-AMC fluorescence cleavage; Potency, µM, without a hit: max response, negative = inhibition, most hits filed as inhibitors; actives 41% (n = 410); AID 2161;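 also: 0% = no-compound wells and -100% = no-enzyme wells; nearly all actives have a fitted effect of over 35% in size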
# Target sequence (P00784 whole entry, looked up): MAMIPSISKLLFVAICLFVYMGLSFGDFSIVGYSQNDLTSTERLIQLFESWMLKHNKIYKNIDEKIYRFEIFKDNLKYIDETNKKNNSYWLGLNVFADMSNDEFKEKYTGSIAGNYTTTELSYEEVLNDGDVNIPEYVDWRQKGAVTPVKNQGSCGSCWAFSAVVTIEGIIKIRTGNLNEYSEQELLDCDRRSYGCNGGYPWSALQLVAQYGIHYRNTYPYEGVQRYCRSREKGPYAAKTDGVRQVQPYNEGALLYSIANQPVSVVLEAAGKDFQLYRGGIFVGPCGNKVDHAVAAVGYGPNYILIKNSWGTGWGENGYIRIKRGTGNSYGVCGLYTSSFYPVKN
# Numbers without * were called inactive; ? = inconclusive; . = no result given. Only a selection was taken, and hits are over-represented in it overall. Unless noted, calls follow the shape of the dose curve; as a rule, active = well fitted curve in the direction sought with a large enough effect; inconclusive = small, poorly fitted or top-dose-only effect, or another doubt; inactive = no such curve, though single readings can be large; an effect the other way counts as inactive or inconclusive. Potency is read from the fitted curve at half-maximal effect.
SMILES,NS1 inh,Cruzain inh Det,Cruzain noTriton,Papain inh
CC[C@@H](C)[C@H](NC(=O)OCc1ccccc1)c1nnc([C@@H](NC(=O)OCc2ccccc2)[C@@H](C)CC)o1,4%,.,.,.
Cc1cccc2c1[nH]c1nc(N/N=C\c3ccco3)nnc12,13%,-1%,-11%,.
Cc1cc(C)c(S(=O)(=O)N2CCCOC2CNC(=O)C(=O)NCc2cccs2)c(C)c1 (stereo unspecified),-10%,-5%,1%,.
Cc1onc(-c2c(F)cccc2Cl)c1C(=O)OCC(=O)NC(N)=O,7%,.,.,.
CN(C)c1nc(Oc2ccc(=O)[nH]n2)nc(N2CCOCC2)n1,11%,7%,-4%,.
COc1ccc(-c2ccc(-c3nnc(-c4cc(OC)ccc4OC)o3)cc2)cc1,-2%,?,25µM*,11µM*
Cc1ccccc1NC(=O)CSc1nnc(-c2ccco2)c(-c2ccco2)n1,?,25µM*,3.2µM*,14µM*
Nc1ccc2nn(-c3cccc4ccccc34)nc2c1,-4%,-3%,?,.
C/C(=N\Nc1ccc(S(=O)(=O)Nc2ccccc2)cc1[N+](=O)[O-])c1ccncc1,3%,.,.,.
CN(C)c1ccc(C(c2nnnn2C2CCCCC2)N2CCN(C(=O)c3ccco3)CC2)cc1 (stereo unspecified),2%,.,.,.
O=C(Nc1ccc(Br)cc1)c1ccc(F)c(S(=O)(=O)N2CCCc3ccccc32)c1,.,0%,?,.
N#CCSc1nc2scc(-c3cccs3)c2c(=O)n1CCc1ccccc1,15%,7%,16µM*,10%
Cc1cc(NS(=O)(=O)c2ccc(NC(=O)Cc3cccs3)cc2)no1,-4%,0%,2%,.
CC/C=C1/N=C2C(=O)N(C)C(=O)N=C2N(C)N1,.,.,.,-13%
COCC(=O)N1CCC(Oc2ccc(C(=O)NCc3cc(C(C)C)no3)cc2)CC1,-16%,.,.,.
COc1ccc(C2C(C(C)=O)=C(O)C(=O)N2c2ccc(F)cc2)cc1 (stereo unspecified),-4%,.,.,.
COc1cccc(-c2nc3ccccc3c(=O)o2)c1,-5%,1%,-9%,.
CCOC(=O)c1[nH]c(C)c(CCC(=O)NCc2cccc(Cl)c2)c1C,.,4%,-5%,.
COc1ccccc1N1CCN(C(=O)CN(c2ccccc2OC)S(=O)(=O)c2ccccc2)CC1,-8%,3%,?,8%
COc1ccc(NC(=O)CN2CCN(S(=O)(=O)c3ccc(Br)cc3)CC2)cc1,.,-2%,12%,.
Cc1cc2c(C)cc(=O)oc2c2c1NCCC2,-29%,25µM*,-11%,16µM*
Cc1ccc(C(=O)NC(C)c2ccc(S(N)(=O)=O)cc2)s1 (stereo unspecified),-2%,.,.,.
O=C(CNC(=O)c1ccccc1)N[C@@H](C(=O)Nc1cc(C(F)(F)F)ccc1Cl)c1ccccc1,.,.,.,-10%
CCOc1ccc(CN2C(=O)c3ccccc3Sc3ccc(C(=O)NCc4ccc5c(c4)OCO5)cc32)cc1,.,-2%,10µM*,1%
COc1cc(C(=O)COC(=O)CNC(=O)C2CCCCC2)cc(OC)c1OC,1%,2.2µM*,2.5µM*,-28%
SMILES,NS1 inh,Cruzain inh Det,Cruzain noTriton,Papain inh
COc1ccccc1Oc1coc2c(CN3CCN(C)CC3)c(O)ccc2c1=O,0%,2%,-5%,.
O=C(COC(=O)CNC(=O)C1CCCCC1)Nc1ccc2ccccc2c1,-58%,4.5µM*,7.9µM*,-14%
CC(C)CC(C(=O)O)C(C)CC(=O)Nc1ccn(-c2ccccc2)n1 (stereo unspecified),14%,0%,-2%,.
CCOC(=O)[C@H](CCc1ccccc1)N[C@@H](C)C(=O)N1[C@H](C(=O)O)C[C@H]2CCCC[C@@H]21,.,2%,?,11%
CC(=O)NCCc1nc2ccccc2n1CCOc1cccc(C)c1,-2%,.,.,.
CC(C)C[C@H](N)c1nnc(S(=O)(=O)Cc2cccc(F)c2)o1,-177%,11µM*,13µM*,6%
CNc1oc(Cc2ccccc2)nc1S(=O)(=O)c1ccc(Cl)cc1,-1%,10µM*,10µM*,-12%
C/C(=N\Nc1ccc(S(=O)(=O)Nc2ccccc2)cc1[N+](=O)[O-])c1ccc(N2CCOCC2)cc1,1%,.,.,.
CN1N/C(=C\c2ccccc2)N=C2C(=O)N(C)C(=O)N=C21,.,.,.,-10%
COc1cccc(CC(NC(C)=O)C(=O)NC2CCN(S(=O)(=O)c3cccc4ccccc34)CC2)c1 (stereo unspecified),1%,-5%,?,.
COc1ccc(C(=N/O)/C(=N/O)c2ccc(OC)cc2)cc1,0%,-3%,-5%,.
O=c1oc2ccc(Br)cc2cc1-c1csc(-c2ccc(Cl)cc2)n1,.,2%,-6%,.
COc1ccc(OC)c(NC(=S)N(CCc2c(C)[nH]c3ccccc23)Cc2cccs2)c1,?,1%,?,.
Cc1csc2nc(COC(=O)CNC(=O)c3ccccc3)cc(=O)n12,.,-8%,2%,.
CCOC(=O)CNC(=O)C1CCCCC1,.,.,.,-18%
O=C(Nc1nc(-c2ccccc2)c(-c2ccccc2)s1)c1ccc(S(=O)(=O)N(CCCl)CCCl)cc1,-2%,-2%,4µM*,17%
Cc1ccc(C(C)(C)C)c(OCC(=O)NCCc2nc3ccccc3[nH]2)c1,.,-2%,7%,.
Cn1c(CNC(=O)CNS(=O)(=O)c2ccc(Br)cc2)cc(=O)n(C)c1=O,14%,.,.,.
O=c1oc2ccccc2cc1-c1csc(Cc2nc(-c3ccc(Br)cc3)cs2)n1,13%,2%,3.2µM*,20%
NNC(=O)Cn1c(SCc2ccccc2)nc2ccccc21,16%,3%,-1%,3%
COc1ccc(-c2ccc(/C=N/NC(=O)Cc3nnc(N)s3)o2)cc1Cl,11%,.,.,.
Cc1cc(NC(=O)Cc2cccs2)no1,?,-18%,-28%,-17%
COc1ccc(C)cc1NC(=O)CN1CCN(S(=O)(=O)c2ccc(Cl)cc2)CC1,-36%,-2%,25%,.
CCN1CCN(CCCNC(=O)c2cc3c(s2)-c2ccccc2OC3)CC1,0%,28µM*,?,10µM*
CCOc1ccc(-c2cc3nc(C4CCN(C(=O)OC(C)(C)C)CC4)c(C(=O)O)cn3n2)cc1,26%,-24%,?,32µM*
SMILES,NS1 inh,Cruzain inh Det,Cruzain noTriton,Papain inh
CC[C@@H](C)[C@H](NC(=O)OC(C)(C)C)c1nnc(S(=O)(=O)Cc2cc(C)ccc2C)o1,-185%,8.9µM*,16µM*,16µM*
Cc1ccc(S(=O)(=O)Nc2ccc(N3CCOCC3)cc2)cc1,-6%,-1%,5%,.
O=C(COc1ccc(S(=O)(=O)N2CCOCC2)cc1Cl)N1CCCC1,8%,.,.,.
Cc1cc(/C=C(\C#N)C(=O)NCCc2c[nH]c3ccccc23)c(C)n1C,-2%,-8%,0%,.
C/C(=N\NC(=O)CNC(=O)C(c1ccccc1)c1ccccc1)c1ccc(C(C)(C)C)cc1,-4%,1%,?,.
CCn1c(COc2cccc(C)c2)nnc1SCC(=O)NC1CCCC1,-2%,.,.,.
CCOC(=O)c1noc2ncnc(N(CCC(=O)OC)c3ccccc3)c12,.,4%,7%,.
O=C(N=Nc1c(O)[nH]c2ccccc12)c1cccc(S(=O)(=O)N2CCCCC2)c1,?,4%,-17%,.
O=C(COC(=O)c1ccc(F)cc1)Nc1ccc(Cl)cn1,-3%,.,.,.
COc1ccccc1CNC(=O)CC(c1ccc(OC)c(OC)c1)N1Cc2ccccc2C1=O (stereo unspecified),.,-3%,-10%,.
O=C(CNC(=O)C1CCCCC1)OCC(=O)c1ccc(C2CCCCC2)cc1,.,.,.,-4%
COc1ccc(C(=O)NCCc2c[nH]c3ccccc23)cc1,-32%,.,.,.
Cc1cc(OCCn2c(CCNC(=O)C3CCCCC3)nc3ccccc32)ccc1Cl,.,2.5µM*,-15%,-6%
O=C(Nc1ccccc1)c1ccc(S(=O)(=O)Nc2cccc(O)c2)cc1,0%,.,.,.
